# Tests used:
# Experiment in all cases: DAPPL (digital affinity profiling via proximity ligation, sequencing); 10 mM Tris-HCl pH 7.5, 50 mM NaCl, 1 mM DTT, 4% glycerol, room temperature, 30 min; GST-TFs on glutathione beads, 16-mer random dsDNA library, 0.1% formaldehyde crosslink after washing; high values mean tight binding
# Conditions in all cases: protein: recombinant; tags: N-terminal GST; dsDNA, one strand shown
# FLI1 = target: T1, FLI1 (Homo sapiens, UniProt Q01543 1-452)
# T1 sequence: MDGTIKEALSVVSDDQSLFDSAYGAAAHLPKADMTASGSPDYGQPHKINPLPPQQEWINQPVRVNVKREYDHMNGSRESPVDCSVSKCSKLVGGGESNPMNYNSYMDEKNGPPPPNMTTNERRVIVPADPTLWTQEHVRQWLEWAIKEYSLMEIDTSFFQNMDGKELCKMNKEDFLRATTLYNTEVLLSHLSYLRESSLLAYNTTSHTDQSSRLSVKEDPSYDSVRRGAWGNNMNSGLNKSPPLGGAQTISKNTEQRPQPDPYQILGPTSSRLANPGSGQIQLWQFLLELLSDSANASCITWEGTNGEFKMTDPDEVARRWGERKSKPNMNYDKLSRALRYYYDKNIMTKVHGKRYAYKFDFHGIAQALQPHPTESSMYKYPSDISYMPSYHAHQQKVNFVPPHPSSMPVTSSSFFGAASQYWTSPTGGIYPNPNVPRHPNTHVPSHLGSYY
# How it was run: (§1)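 Yeast served to express human transcription factors as GST fusions, which were then captured on glutathione beads and labelled with DNA barcodes. Pooled with a tag-only sample, they were incubated with 200 nmole of a 16-mer random double-stranded DNA library for 30 min at room temperature in Tris/NaCl/DTT/glycerol buffer, washed, crosslinked with 0.1% formaldehyde, ligated by proximity, amplified by PCR and sequenced. Dividing each hexamer's read frequency for a factor by its frequency for the tag-only sample gives the binding signal.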
# ELK1 = target: T2, ELK1 (Homo sapiens, UniProt P19419 1-428)
# T2 sequence: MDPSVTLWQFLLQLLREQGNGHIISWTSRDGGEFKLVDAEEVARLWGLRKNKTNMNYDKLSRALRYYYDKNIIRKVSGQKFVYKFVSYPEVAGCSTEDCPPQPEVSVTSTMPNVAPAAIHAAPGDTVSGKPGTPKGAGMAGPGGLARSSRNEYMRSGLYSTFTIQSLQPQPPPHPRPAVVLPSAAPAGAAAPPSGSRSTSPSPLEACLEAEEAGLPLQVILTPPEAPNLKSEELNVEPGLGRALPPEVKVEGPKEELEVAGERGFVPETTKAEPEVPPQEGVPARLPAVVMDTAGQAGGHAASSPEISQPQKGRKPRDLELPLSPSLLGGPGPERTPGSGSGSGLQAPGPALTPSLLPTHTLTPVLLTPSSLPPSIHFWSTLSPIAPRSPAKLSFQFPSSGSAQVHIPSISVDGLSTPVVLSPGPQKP
# How it was run: as §1
# ERG = target: T3, ERG (Homo sapiens, UniProt P11308 1-479)
# T3 sequence: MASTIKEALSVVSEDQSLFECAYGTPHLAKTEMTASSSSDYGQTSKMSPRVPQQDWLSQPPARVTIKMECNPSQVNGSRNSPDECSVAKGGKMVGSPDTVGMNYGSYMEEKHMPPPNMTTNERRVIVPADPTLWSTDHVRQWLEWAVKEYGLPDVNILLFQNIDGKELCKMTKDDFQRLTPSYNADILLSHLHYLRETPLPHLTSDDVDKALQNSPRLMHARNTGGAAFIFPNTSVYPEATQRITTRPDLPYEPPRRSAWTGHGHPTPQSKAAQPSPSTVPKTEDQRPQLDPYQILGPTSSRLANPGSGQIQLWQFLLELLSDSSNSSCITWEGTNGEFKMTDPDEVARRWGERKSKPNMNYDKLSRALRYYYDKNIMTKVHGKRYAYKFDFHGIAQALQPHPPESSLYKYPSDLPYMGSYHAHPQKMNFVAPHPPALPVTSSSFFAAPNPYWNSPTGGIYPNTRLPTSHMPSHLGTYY
# How it was run: as §1
# ELF1 = ELF1 (Homo sapiens, UniProt P32519 1-619)
# How it was run: as §1
# EHF = target: T4, EHF (Homo sapiens, UniProt Q9NZC4 1-300)
# T4 sequence: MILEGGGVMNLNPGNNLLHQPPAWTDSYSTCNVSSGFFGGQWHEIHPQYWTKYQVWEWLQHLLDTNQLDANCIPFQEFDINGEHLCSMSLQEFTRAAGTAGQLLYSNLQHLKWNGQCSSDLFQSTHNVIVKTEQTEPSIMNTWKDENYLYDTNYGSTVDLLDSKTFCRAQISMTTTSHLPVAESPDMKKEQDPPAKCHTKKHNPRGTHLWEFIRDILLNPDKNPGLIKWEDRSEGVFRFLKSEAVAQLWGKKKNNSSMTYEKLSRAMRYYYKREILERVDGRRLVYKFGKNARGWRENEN
# How it was run: as §1
# SPI1 = SPI1 (Homo sapiens, UniProt P17947 1-270)
# How it was run: as §1
# SPIC = target: T5, SPIC (Homo sapiens, UniProt Q8N5J4 1-248)
# T5 sequence: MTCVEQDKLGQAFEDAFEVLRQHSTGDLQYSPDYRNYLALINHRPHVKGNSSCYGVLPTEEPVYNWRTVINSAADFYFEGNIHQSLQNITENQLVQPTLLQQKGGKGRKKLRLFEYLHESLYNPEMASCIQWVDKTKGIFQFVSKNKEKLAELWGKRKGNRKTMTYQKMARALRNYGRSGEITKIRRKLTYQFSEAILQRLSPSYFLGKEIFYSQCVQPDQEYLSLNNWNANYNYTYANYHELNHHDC
# How it was run: as §1
# ELF4 = ELF4 (Homo sapiens, UniProt Q99607 1-663)
# How it was run: as §1
# ELK4 = target: T6, ELK4 (Homo sapiens, UniProt P28324-2 1-405)
# T6 sequence: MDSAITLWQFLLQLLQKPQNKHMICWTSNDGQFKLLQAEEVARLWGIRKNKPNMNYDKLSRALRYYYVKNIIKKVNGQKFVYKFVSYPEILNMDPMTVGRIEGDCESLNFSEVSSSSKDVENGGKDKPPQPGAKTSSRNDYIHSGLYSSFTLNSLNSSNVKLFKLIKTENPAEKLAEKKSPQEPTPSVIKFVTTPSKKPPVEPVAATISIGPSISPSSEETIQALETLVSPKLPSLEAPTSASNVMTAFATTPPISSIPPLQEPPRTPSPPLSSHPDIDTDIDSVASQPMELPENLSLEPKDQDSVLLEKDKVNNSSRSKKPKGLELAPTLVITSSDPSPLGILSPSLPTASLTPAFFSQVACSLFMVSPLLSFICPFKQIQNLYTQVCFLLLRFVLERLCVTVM
# How it was run: as §1
# ERF = target: T7, ERF (Homo sapiens, UniProt P50548 1-548)
# T7 sequence: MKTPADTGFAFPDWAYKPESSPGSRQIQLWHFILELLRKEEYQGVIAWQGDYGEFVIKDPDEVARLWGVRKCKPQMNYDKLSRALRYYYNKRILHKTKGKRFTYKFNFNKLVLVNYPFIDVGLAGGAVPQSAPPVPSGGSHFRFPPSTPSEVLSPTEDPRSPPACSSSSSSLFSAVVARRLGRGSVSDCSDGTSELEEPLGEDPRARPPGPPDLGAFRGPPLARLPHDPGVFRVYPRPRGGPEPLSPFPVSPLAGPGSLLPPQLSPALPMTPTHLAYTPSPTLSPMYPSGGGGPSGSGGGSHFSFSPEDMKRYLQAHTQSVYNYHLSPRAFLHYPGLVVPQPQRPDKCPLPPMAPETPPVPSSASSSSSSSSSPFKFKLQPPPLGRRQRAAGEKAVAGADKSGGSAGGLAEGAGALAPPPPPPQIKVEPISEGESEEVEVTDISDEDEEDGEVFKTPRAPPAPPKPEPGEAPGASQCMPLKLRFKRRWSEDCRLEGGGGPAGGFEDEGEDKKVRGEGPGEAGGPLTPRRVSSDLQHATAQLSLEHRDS
# How it was run: as §1
# ETV3L = target: T8, ETV3L (Homo sapiens, UniProt Q6ZN32 1-361)
# T8 sequence: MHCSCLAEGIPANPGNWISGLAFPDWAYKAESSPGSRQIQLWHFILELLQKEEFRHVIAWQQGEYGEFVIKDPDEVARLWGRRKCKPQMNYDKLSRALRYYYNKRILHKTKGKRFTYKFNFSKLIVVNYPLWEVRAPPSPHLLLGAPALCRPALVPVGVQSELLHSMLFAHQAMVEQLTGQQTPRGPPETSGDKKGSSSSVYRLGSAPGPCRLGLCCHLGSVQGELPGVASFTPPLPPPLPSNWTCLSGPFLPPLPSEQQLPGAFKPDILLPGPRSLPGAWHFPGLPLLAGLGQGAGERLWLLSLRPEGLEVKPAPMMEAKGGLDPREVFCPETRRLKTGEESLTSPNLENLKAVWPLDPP
# How it was run: as §1
# ETV3 = target: T9, ETV3 (Homo sapiens, UniProt P41162-2 1-143)
# T9 sequence: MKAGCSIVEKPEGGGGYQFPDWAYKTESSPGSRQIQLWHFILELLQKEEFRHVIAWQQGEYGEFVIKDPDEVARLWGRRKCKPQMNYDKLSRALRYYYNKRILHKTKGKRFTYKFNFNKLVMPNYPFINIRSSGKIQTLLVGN
# How it was run: as §1
# Sequence of ELF1 (P32519 whole entry): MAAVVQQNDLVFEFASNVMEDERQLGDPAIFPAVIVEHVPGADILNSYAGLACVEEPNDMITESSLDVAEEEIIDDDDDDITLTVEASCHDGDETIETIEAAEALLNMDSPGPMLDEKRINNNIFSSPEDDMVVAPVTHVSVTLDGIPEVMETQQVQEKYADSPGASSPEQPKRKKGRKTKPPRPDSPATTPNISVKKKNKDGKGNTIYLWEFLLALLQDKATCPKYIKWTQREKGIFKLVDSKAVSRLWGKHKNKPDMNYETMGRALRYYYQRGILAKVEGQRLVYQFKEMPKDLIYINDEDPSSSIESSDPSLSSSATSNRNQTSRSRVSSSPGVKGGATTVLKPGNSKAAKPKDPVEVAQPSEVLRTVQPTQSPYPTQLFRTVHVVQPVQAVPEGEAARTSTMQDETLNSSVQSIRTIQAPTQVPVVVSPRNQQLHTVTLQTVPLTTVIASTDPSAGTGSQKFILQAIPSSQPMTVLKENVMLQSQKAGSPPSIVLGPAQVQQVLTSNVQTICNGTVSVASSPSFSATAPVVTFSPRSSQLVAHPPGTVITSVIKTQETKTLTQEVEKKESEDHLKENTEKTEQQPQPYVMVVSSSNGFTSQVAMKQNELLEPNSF
# Sequence of ELF4 (Q99607 whole entry): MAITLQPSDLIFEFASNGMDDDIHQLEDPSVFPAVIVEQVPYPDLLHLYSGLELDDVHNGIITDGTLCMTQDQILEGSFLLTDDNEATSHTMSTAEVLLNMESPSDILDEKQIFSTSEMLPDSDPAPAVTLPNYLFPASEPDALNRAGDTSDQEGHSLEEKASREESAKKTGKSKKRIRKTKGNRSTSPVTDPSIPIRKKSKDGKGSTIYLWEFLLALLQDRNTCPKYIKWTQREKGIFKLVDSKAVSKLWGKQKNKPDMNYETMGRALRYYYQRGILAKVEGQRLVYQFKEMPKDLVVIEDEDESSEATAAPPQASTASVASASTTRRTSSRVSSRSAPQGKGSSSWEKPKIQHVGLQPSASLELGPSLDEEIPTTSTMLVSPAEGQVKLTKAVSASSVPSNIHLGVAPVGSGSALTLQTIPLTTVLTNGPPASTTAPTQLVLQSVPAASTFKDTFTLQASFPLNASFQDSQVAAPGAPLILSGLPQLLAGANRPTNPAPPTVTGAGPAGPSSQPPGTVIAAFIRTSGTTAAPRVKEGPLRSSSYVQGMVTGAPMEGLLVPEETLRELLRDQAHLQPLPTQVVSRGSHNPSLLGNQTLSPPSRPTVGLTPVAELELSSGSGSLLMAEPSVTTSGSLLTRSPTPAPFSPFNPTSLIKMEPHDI
sequence,measurement,setting,value
CGCCAT,binding signal,FLI1,"1.08 fold enrichment (6-mer frequency, TF over GST control)"
same,binding signal,ELK1,"1.01 fold enrichment (6-mer frequency, TF over GST control)"
same,binding signal,ERG,"1.02 fold enrichment (6-mer frequency, TF over GST control)"
same,binding signal,ELF1,"1.02 fold enrichment (6-mer frequency, TF over GST control)"
same,binding signal,EHF,"1.01 fold enrichment (6-mer frequency, TF over GST control)"
same,binding signal,SPI1,"1.08 fold enrichment (6-mer frequency, TF over GST control)"
same,binding signal,SPIC,"1.06 fold enrichment (6-mer frequency, TF over GST control)"
same,binding signal,ELF4,"1.12 fold enrichment (6-mer frequency, TF over GST control)"
same,binding signal,ELK4,"1.1 fold enrichment (6-mer frequency, TF over GST control)"
same,binding signal,ERF,"1.08 fold enrichment (6-mer frequency, TF over GST control)"
same,binding signal,ETV3L,"1.08 fold enrichment (6-mer frequency, TF over GST control)"
same,binding signal,ETV3,"1.02 fold enrichment (6-mer frequency, TF over GST control)"

# — paper PMC7862700, “An all-to-all approach to the identification of sequence-specific readers for epigenetic DNA modifications on cytosine”
